# Reference: PubChem BioAssay (EPA / NIEHS)
# Active and inactive are the calls of the source. How the source made its calls: active means hit-call score of the fitted dose curve at least 0.9, where 1 is the maximum; inactive means score below 0.9.
# Columns and labels:
# [1] = ATG_E_Box_CIS: Attagene CIS-FACTORIAL HepG2 Assay for human Enhancer Box (E-box) (AID 2282936); settings: HepG2 E-box cis-reporter transcription, actives raise or lower the signal
# Method in brief: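 Endogenous transcription factor activity was sensed in human HepG2 liver cells through transfected cis-promoter reporter units. After 24 h of dosing, total RNA was reverse-transcribed and reporter cDNA resolved by capillary electrophoresis.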
# [2] = ATG_M_61_CIS: Attagene CIS-FACTORIAL HepG2 Assay for M61 Transcription Factor (Internal Marker) (AID 2282937); settings: HepG2 Attagene CIS-FACTORIAL M61 internal marker reporter; actives raise or lower the signal
# Method in brief: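 Using transiently transfected HepG2 liver cells, reporter transcript levels were assessed 24 h post-dosing by RT-PCR and capillary electrophoresis. Changes in either direction were fitted relative to DMSO controls.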
# [3] = ATG_EGR_CIS: Attagene CIS-FACTORIAL HepG2 Assay for human Early Growth Response 1 (EGR1) (AID 2282938); settings: HepG2 Attagene CIS-FACTORIAL EGR reporter mRNA; actives raise or lower the signal
# Method in brief: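 Fluorescent capillary-electrophoresis signal of reporter cDNA fragments serves as read-out. HepG2 cells bear transiently transfected cis-promoter reporter units and are exposed 24 h; gain- or loss-of-signal is fitted against DMSO.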
# [4] = ATG_M_19_CIS: Attagene CIS-FACTORIAL HepG2 Assay for M19 Transcription Factor (Internal Marker) (AID 2282939); settings: HepG2 Attagene CIS-FACTORIAL M19 internal marker reporter; actives raise or lower the signal
# Method in brief: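 HepG2 cells transiently transfected with cis-regulated multiple reporter transcription units were dosed for 24 h; reporter mRNA was quantified by RT-PCR, 6-FAM primer-extension labelling, HpaI digestion and capillary electrophoresis, with bidirectional fitting against DMSO baseline.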
# [5] = ATG_Ets_CIS: Attagene CIS-FACTORIAL HepG2 Assay for human Erythroblast Transformation Specific (ETS) (AID 2282941); settings: HepG2 ETS cis-reporter transcription, actives raise or lower the signal
# Method in brief: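 Bidirectional fit versus DMSO of reporter mRNA signal, detected by RT-PCR and capillary electrophoresis in HepG2 cells transiently transfected with cis-element reporters and dosed 24 h.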
# [6] = biological target: Hepatocyte nuclear factor 3-beta (Homo sapiens) (UniProt Q9Y261); experiment: ATG_FoxA2_CIS: Attagene CIS-FACTORIAL HepG2 Assay for human Forkhead box A2 (FOXA2) (AID 2282942); settings: HepG2 cis-reporter transcription factor activity, 24 h; actives raise or lower the signal
# Chain of Hepatocyte nuclear factor 3-beta (Homo sapiens) (Q9Y261 whole entry, looked up, the tested form may be a part): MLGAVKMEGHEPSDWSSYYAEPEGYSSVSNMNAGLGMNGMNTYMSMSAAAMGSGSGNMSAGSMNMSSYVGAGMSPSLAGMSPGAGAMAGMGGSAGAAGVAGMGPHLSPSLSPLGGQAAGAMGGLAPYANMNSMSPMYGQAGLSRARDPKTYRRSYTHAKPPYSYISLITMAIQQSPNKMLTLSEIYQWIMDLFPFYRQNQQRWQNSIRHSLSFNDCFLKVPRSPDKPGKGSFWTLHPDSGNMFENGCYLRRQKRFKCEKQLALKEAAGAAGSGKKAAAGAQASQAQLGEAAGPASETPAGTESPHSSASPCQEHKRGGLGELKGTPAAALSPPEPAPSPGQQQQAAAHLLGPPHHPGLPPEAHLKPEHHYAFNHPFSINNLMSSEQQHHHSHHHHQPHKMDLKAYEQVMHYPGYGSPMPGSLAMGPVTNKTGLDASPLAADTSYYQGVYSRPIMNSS
# Method in brief: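 Fluorescence signal of reporter cDNA fragments, separated by capillary electrophoresis, reflects endogenous transcription factor activity in transfected HepG2 after 24 h. Both increases and decreases fitted against DMSO.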
# [7] = ATG_FoxO_CIS: Attagene CIS-FACTORIAL HepG2 Assay for human Forkhead box O (FoxO) (AID 2282943); settings: HepG2 Attagene cis-reporter, FoxO element, mRNA; actives raise or lower the signal
# Method in brief: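 Values reflect reporter mRNA induction or loss in HepG2 cells 24 h post-dosing, fitted bidirectionally with DMSO as negative control and baseline. Detection used RT-PCR and fluorescence capillary electrophoresis.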
# [8] = ATG_GATA_CIS: Attagene CIS-FACTORIAL HepG2 Assay for human GATA Binding Protein (AID 2282944); settings: HepG2 GATA cis-element reporter, Attagene multiplex mRNA; actives raise or lower the signal
# Method in brief: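 HepG2 cells transiently transfected with multiplexed cis-element reporter units reflecting endogenous transcription factor activity; reporter mRNA measured after 24 h dosing by RT-PCR, 6-FAM labeling, HpaI digestion and capillary electrophoresis. Bidirectional fitting versus DMSO baseline.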
# [9] = ATG_GLI_CIS: Attagene CIS-FACTORIAL HepG2 Assay for human Zinc Finger Protein GLI1 (AID 2282945); settings: HepG2, Attagene cis-factorial reporter mRNA, GLI element; actives raise or lower the signal
# Method in brief: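 HepG2 cells transiently transfected with cis-promoter multiplexed reporter units report endogenous transcription factor activity. After 24 h chemical exposure, reporter mRNA was quantified by RT-PCR, 6-FAM labelling, HpaI digestion and capillary electrophoresis, with bidirectional fitting against DMSO.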
# [10] = biological target: Bile acid receptor (Homo sapiens) (UniProt Q96RI1); experiment: ATG_IR1_CIS: Attagene CIS-FACTORIAL HepG2 Assay for human Nuclear Receptor Subfamily 1 Group H Member 4 (NR1H4), IR1 submotif (AID 2282946); settings: IR1 reporter transcription, actives raise or lower the signal
# Chain of Bile acid receptor (Homo sapiens) (Q96RI1 whole entry, looked up): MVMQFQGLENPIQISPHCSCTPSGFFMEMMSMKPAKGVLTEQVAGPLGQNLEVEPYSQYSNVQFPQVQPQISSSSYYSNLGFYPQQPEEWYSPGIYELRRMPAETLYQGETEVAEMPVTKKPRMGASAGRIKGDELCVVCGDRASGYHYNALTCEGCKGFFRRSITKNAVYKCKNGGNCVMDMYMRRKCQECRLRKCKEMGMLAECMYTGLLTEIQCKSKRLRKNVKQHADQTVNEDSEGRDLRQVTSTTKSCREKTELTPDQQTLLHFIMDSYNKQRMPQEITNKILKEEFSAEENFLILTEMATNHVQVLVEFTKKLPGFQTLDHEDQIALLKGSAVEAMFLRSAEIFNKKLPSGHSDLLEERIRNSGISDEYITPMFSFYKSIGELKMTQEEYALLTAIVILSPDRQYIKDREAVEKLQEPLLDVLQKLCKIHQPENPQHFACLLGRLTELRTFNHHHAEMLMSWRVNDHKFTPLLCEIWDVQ
# Method in brief: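 Readout: reporter transcript levels by RT-PCR with fluorescent capillary electrophoresis, from HepG2 cells transiently transfected with multiplexed cis-regulated reporters and dosed 24 h. Gain- or loss-of-signal fitted versus DMSO negative control.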
# [11] = ATG_GRE_CIS: Attagene CIS-FACTORIAL HepG2 Assay for human Glucocorticoid Response Elements (GRE) (AID 2282947); settings: HepG2 GRE cis-reporter, Attagene multiplex mRNA; actives raise or lower the signal
# Method in brief: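 Cells (HepG2) bearing transfected cis-promoter reporter transcription units were treated with chemical for 24 hours. Reporter mRNA was measured via RT-PCR with capillary electrophoresis, and activity was fitted in both directions relative to DMSO.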
# [12] = ATG_ISRE_CIS: Attagene CIS-FACTORIAL HepG2 Assay for human Interferon Regulatory Factor 1 (IRF1) binding to an Interferon-Stimulated Response Element (ISRE) (AID 2282948); settings: HepG2 ISRE cis-reporter (Attagene), mRNA transcription readout; actives raise or lower the signal
# Method in brief: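 Uses HepG2 liver cells transfected with cis-regulated reporters and measures mRNA 24 h post-dosing through RT-PCR, primer-extension labelling and capillary electrophoresis, with DMSO as negative control.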
# [13] = ATG_M_32_CIS: Attagene CIS-FACTORIAL HepG2 Assay for M32 Transcription Factor (Internal Marker) (AID 2282949); settings: HepG2 Attagene cis-factorial M32 reporter, mRNA; actives raise or lower the signal;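 further: background control marker of the multiplexed CIS panel rather than a real target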
# Method in brief: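 HepG2 transfectants (cis-regulated reporter transcription units) dosed 24 h. Reporter mRNA by RT-PCR plus CE, analysed as gain or loss relative to DMSO.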
# [14] = ATG_M_06_CIS: Attagene CIS-FACTORIAL HepG2 Assay for M06 Transcription Factor (Internal Marker) (AID 2282950); settings: HepG2 Attagene CIS-FACTORIAL M06 internal marker reporter; actives raise or lower the signal
# Method in brief: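 HepG2 cells transiently transfected with cis-regulated multiple reporter transcription units were exposed to chemical for 24 h; reporter mRNA was quantified by RT-PCR, 6-FAM primer labelling, HpaI digestion and capillary electrophoresis, fitted bidirectionally against DMSO.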
# [15] = biological target: Hypoxia-inducible factor 1-alpha (Homo sapiens) (UniProt Q16665); experiment: ATG_HIF1a_CIS: Attagene CIS-FACTORIAL HepG2 Assay for human Hypoxia Inducible Factor 1 (HIF1A) (AID 2282951); settings: HepG2 Attagene cis-factorial HIF1a reporter transcription; actives raise or lower the signal
# Chain of Hypoxia-inducible factor 1-alpha (Homo sapiens) (Q16665 whole entry, looked up): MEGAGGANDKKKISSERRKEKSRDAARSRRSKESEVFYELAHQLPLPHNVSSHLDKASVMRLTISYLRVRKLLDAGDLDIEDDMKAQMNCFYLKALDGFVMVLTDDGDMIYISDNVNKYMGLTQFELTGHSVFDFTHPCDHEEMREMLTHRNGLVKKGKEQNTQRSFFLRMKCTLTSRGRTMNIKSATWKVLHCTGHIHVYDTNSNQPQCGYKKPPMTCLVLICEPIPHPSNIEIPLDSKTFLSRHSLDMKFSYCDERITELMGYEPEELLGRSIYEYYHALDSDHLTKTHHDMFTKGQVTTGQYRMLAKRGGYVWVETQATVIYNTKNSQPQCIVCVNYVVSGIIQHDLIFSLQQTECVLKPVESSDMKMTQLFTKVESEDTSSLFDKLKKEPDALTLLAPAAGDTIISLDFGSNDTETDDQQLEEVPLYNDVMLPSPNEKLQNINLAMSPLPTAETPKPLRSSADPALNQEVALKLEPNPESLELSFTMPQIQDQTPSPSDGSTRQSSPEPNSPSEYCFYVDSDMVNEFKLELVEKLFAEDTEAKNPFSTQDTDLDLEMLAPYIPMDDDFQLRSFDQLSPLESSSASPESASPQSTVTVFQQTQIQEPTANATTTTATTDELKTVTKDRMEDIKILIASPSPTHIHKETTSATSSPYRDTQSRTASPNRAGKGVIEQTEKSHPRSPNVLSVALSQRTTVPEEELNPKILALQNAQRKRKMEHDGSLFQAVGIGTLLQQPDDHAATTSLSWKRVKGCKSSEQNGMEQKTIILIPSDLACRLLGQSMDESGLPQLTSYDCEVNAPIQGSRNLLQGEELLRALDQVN
# Method in brief: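 Endogenous-TF cis reporter readout, human HepG2 cells, 24 h incubation; mRNA detected via RT-PCR and capillary electrophoresis fluorescence; DMSO-normalised bidirectional fitting.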
# [16] = biological target: Hepatocyte nuclear factor 6 (Homo sapiens) (UniProt Q9UBC0); experiment: ATG_HNF6_CIS: Attagene CIS-FACTORIAL HepG2 Assay for human Hepatocyte Nuclear Factor 6 (HNF6) (AID 2282952); settings: HepG2 Attagene cis-factorial HNF6 reporter transcription; actives raise or lower the signal
# Chain of Hepatocyte nuclear factor 6 (Homo sapiens) (Q9UBC0 whole entry, looked up, the tested form may be a part): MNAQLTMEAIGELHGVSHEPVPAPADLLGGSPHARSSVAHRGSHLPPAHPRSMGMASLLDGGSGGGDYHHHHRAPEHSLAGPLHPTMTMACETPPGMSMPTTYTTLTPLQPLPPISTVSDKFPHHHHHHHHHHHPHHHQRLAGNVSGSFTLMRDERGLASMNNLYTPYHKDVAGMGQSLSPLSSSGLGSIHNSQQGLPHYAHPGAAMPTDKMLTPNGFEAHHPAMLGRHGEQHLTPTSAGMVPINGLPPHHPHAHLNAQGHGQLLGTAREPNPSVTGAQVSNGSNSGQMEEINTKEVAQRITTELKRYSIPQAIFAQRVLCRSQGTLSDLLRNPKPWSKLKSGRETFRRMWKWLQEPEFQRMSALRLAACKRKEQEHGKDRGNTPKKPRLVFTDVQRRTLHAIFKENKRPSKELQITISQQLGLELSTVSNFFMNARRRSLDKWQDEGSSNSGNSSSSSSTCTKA
# Method in brief: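 Using cis-element reporters in HepG2 liver cells, the assay tracks endogenous factor-driven transcription 24 h post-dosing. Signal comes from 6-FAM-labelled, HpaI-digested RT-PCR fragments, with gain or loss scored against DMSO.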
# [17] = biological target: Heat shock factor protein 1 (Homo sapiens) (UniProt Q00613); experiment: ATG_HSE_CIS: Attagene CIS-FACTORIAL HepG2 Assay for human Heat Shock Transcription Factor 1 (HSE) (AID 2282953); settings: HepG2 HSE cis-reporter, Attagene RNA transcription; actives raise or lower the signal
# Chain of Heat shock factor protein 1 (Homo sapiens) (Q00613 whole entry, looked up): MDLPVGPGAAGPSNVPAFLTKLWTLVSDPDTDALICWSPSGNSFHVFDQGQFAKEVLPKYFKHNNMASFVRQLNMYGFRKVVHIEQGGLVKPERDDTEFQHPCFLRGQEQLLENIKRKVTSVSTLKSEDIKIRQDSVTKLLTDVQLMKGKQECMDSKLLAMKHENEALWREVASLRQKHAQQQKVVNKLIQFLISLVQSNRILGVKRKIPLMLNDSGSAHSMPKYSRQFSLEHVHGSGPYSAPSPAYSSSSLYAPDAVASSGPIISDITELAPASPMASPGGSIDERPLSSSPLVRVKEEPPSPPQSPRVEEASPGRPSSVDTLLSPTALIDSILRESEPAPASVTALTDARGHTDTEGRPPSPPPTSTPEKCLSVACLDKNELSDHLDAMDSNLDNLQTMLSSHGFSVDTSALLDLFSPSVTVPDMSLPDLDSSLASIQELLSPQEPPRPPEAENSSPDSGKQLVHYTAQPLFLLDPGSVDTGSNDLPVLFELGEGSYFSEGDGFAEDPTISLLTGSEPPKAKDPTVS
# Method in brief: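 HepG2 cells transiently transfected with multiple reporter transcription units under cis-regulatory promoter control, measuring endogenous transcription factor activity. After 24 h chemical exposure, reporter mRNA quantified by RT-PCR, fluorescent labelling, HpaI digestion and capillary electrophoresis; bidirectional fit versus DMSO.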
# [18] = ATG_MRE_CIS: Attagene CIS-FACTORIAL HepG2 Assay for human Metal Responsive Element (MRE) (AID 2282954); settings: HepG2 MRE cis-reporter transcription, Attagene multiplex; actives raise or lower the signal
# Method in brief: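 Cells were transfected with cis-promoter reporter transcription units, then dosed for 24 h. RNA was reverse-transcribed, amplified, fluorescently labelled and resolved by capillary electrophoresis, and activity was fitted in both directions relative to DMSO.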
# [19] = ATG_ERE_CIS: Attagene CIS-FACTORIAL HepG2 Assay for Estrogen Response Element (ERE) (AID 2282940); settings: HepG2 ERE cis-reporter, Attagene RNA transcript; actives raise or lower the signal
# Method in brief: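 HepG2 cells transiently transfected with cis-promoter-driven multiplexed reporter transcription units report endogenous TF activity. After 24 h compound exposure, reporter mRNA is quantified by RT-PCR with capillary electrophoresis fluorescence; bidirectional fitting versus DMSO baseline.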
# [20] = ATG_PBREM_CIS: Attagene CIS-FACTORIAL HepG2 Assay for human Phenobarbital-responsive Enhancer Module (PBREM) (AID 2282955); settings: HepG2 PBREM cis-reporter, Attagene multiplexed transcription; actives raise or lower the signal
# Method in brief: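 Readout: reporter mRNA, fluorescent RT-PCR fragments separated by capillary electrophoresis. System: HepG2 transiently transfected with cis-regulated reporter units. Exposure: 24 h. Analysis: bidirectional, DMSO baseline.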
smiles,measurement,setting,value
O=C(Nc1ccc([N+](=O)[O-])cc1)Nc1ccc([N+](=O)[O-])cc1 (tested in a mixture with another compound),outcome,[1],inactive
same,outcome,[2],inactive
same,outcome,[3],inactive
same,outcome,[4],inactive
same,outcome,[5],inactive
same,outcome,[6],inactive
same,outcome,[7],inactive
same,outcome,[8],inactive
same,outcome,[9],inactive
same,outcome,[10],inactive
same,outcome,[11],inactive
same,outcome,[12],inactive
same,outcome,[13],inactive
same,outcome,[14],inactive
same,outcome,[15],inactive
same,outcome,[16],inactive
same,outcome,[17],inactive
same,outcome,[18],inactive
CN(C)c1ccncc1,outcome,[1],inactive
same,outcome,[2],inactive
same,outcome,[3],inactive
same,outcome,[4],inactive
same,outcome,[19],inactive
same,outcome,[5],inactive
same,outcome,[7],inactive
same,outcome,[8],inactive
same,outcome,[9],inactive
same,outcome,[12],inactive
same,outcome,[13],inactive
same,outcome,[14],inactive
same,outcome,[15],inactive
same,outcome,[16],inactive
same,outcome,[17],inactive
same,outcome,[18],inactive
same,outcome,[20],inactive
OCCCCC(O)CO (stereo unspecified),outcome,[1],inactive
same,outcome,[2],inactive
same,outcome,[3],inactive
same,outcome,[4],inactive
same,outcome,[5],inactive
same,outcome,[6],inactive
same,outcome,[7],inactive
same,outcome,[8],inactive
same,outcome,[9],inactive
same,outcome,[10],inactive
same,outcome,[11],inactive
same,outcome,[12],inactive
same,outcome,[13],inactive
same,outcome,[14],inactive
same,AC50,[15],23.2 µM (active)
same,outcome,[16],inactive
same,outcome,[17],inactive
same,outcome,[18],inactive
CC=Cc1ccc(OC)c(OC)c1,outcome,[1],inactive
same,outcome,[2],inactive
same,outcome,[3],inactive
same,outcome,[4],inactive
same,outcome,[5],inactive
same,outcome,[6],inactive
same,outcome,[7],inactive
same,outcome,[8],inactive
same,outcome,[9],inactive
same,outcome,[10],inactive
same,outcome,[11],inactive
same,outcome,[12],inactive
same,outcome,[13],inactive
same,outcome,[14],inactive
same,outcome,[15],inactive
same,outcome,[16],inactive
same,outcome,[17],inactive
same,outcome,[18],inactive
CC=CC=CCOC(=O)C(C)C,outcome,[1],inactive
same,outcome,[2],inactive
same,outcome,[3],inactive
same,outcome,[4],inactive
same,outcome,[5],inactive
same,outcome,[6],inactive
same,outcome,[7],inactive
same,outcome,[8],inactive
same,outcome,[9],inactive
same,outcome,[10],inactive
same,outcome,[11],inactive
same,AC50,[12],100 µM (active)
same,outcome,[13],inactive
same,outcome,[14],inactive
same,outcome,[15],inactive
same,outcome,[16],inactive
same,outcome,[17],inactive
same,outcome,[18],inactive
same,outcome,[20],inactive
CC(=O)O[C@H]1C[C@@H]2CC[C@@]1(C)C2(C)C,outcome,[1],inactive
same,outcome,[2],inactive
same,outcome,[3],inactive
same,outcome,[4],inactive
same,outcome,[5],inactive
same,outcome,[6],inactive
same,outcome,[7],inactive
same,outcome,[8],inactive
same,outcome,[9],inactive
same,outcome,[10],inactive
same,outcome,[11],inactive
same,outcome,[12],inactive
same,outcome,[13],inactive
same,outcome,[14],inactive
same,outcome,[15],inactive
same,outcome,[16],inactive
same,outcome,[17],inactive
same,outcome,[18],inactive
same,outcome,[20],inactive
CCCCC1(COC(=O)CCC(=O)O)C(=O)N(c2ccccc2)N(c2ccccc2)C1=O,outcome,[1],inactive
same,outcome,[2],inactive
same,outcome,[3],inactive
same,outcome,[4],inactive
same,outcome,[19],inactive
same,outcome,[5],inactive
same,outcome,[6],inactive
same,outcome,[8],inactive
same,outcome,[9],inactive
same,outcome,[12],inactive
same,outcome,[13],inactive
same,outcome,[14],inactive
same,outcome,[16],inactive
same,outcome,[17],inactive
same,outcome,[18],inactive
O=[N+]([O-])c1cccc(Cl)c1,outcome,[1],inactive
same,outcome,[2],inactive
same,outcome,[3],inactive
same,outcome,[4],inactive
same,outcome,[19],inactive
same,outcome,[5],inactive
same,outcome,[6],inactive
same,outcome,[7],inactive
same,outcome,[8],inactive
same,outcome,[9],inactive
same,outcome,[12],inactive
same,outcome,[13],inactive
same,outcome,[14],inactive
same,outcome,[15],inactive
same,outcome,[16],inactive
same,outcome,[17],inactive
same,outcome,[18],inactive
